Experimental data as given in the supplement of paper PMC11417369.
± gives the standard deviation of the averaged measurements. Whole data set: some 25,000 sequences, median “ln(normalized median fluorescence intensity)” near 7.9, cut for the highest 2% near 11. The sample holds the highest values, similar sequences and a random draw of the others, so the mix is not that of the screen.

Test system: PfAP2-I AP2 domain 3 (GST-tagged)
Assay: gcPBM binding intensity (ln(normalized median fluorescence intensity)); higher = stronger DNA binding
Procedure, shortened: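 GST-fused DNA-binding domains of P. falciparum, expressed in E. coli, were applied at about 25 μg on average for 1 h to an Agilent 4 × 180k array of primer-extended double-stranded 36-bp intergenic genomic probes and negative controls. Binding intensity is the highest Masliner-normalised natural-log median intensity across replicate spots of either probe orientation, measured with Alexa488 anti-GST antibody and a 488 nm scan.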

Sequence	gcPBM binding intensity (ln)
TGTATTAAAAATTTGGTGCAACTTTTACATAATAAT	9.49 ± 0.18
GCTAAAAGTATATGCACACACATATATATGCACATA [CACACA_site1635]	10.3 ± 0.16
ATTAATGATTTTTGTTGTACATTATTAATTTACATT [XGTACX_site544]	7.83 ± 0.46
GAGAGGTATCAAAAATGTACACATATATATATGTAT [XGTACX_site5611]	7.79 ± 0.47
GTGTTAAATTTTTGAACATGCAAGTTTTATTATTGA [TGCATGCA_site478]	7.58 ± 0.56
ATTTTTTTTTTTTTTTTTTTTGCACCATAAAATAAT [CACACA_negctrl_site1324]	11.2 ± 0.56
ATATATTAAAAGGATTAGGAAAAAATATGATTTATC [TGCATGCA_negctrl_site405]	7.55 ± 0.78
TTATTTTTTTTTAGAGCACACATTTTTAATAAGGTA [CACACA_site2133]	9.54 ± 0.2
CCCCCCGTGTTATATACACACATAATCAAATAAAAT [CACACA_site4111]	10.9 ± 0.4
ATTATTTGATTAAAGGTGCAAGGATAATAATAAAAC	9.47 ± 0.17
GAATAATATGGACATACACACATATACATACCTATA [CACACA_site7075]	8.07 ± 0.59
TAAAAATTCAATTGCACACGCACATATTTTAATAAG [CACACA_site2014]	8.8 ± 0.057
ACAATAAATATGTGGTTGCACTTATAATATATTTAT	8.66 ± 0.4
AGTAATAGTTTGTGCACACTCAAGTATATCATATAT [CACACA_site4034]	10.9 ± 0.24
AAAAATAGAATAAATACACACCCGTGTAACGGATTT [CACACA_site3372]	7.29 ± 0.93
GATTATTTCTAAAAAGTGCATATTTAAAAATCTCCT	9.815 ± 0.035
AATTTATATAATTTTGTGCACAATATTCATGTATAT	11 ± 0.14
AAGAAGAGTTATTGTAGTACATTTTTAAATGTAATA [XGTACX_site7664]	7.73 ± 0.34
TATATATTAATATTTACACACATGCGCACCCATAAA [CACACA_site2410]	9.86 ± 0.57
AAAGAAATAAGGTGCACACATATACAGATATATATA [CACACA_site4399]	10.3 ± 0.4
TATATATATATATGTGCACACATAAAGATATTATTT [CACACA_site3734]	10.18 ± 0.021

Sequence	gcPBM binding intensity (ln)
TTTTTTTAATAGTGTGCACACAATATACAGAAAAAA [CACACA_site8399]	10.1 ± 0.11
TATATATATAAATGAATGCACTTTAGAAAAAAGTAC	10.2 ± 0.23
TAGAACAAATAAAACACACACATATAAATATAGATG [CACACA_site7325]	7.65 ± 0.73
ATATTGCTTATTTGATGTACGAATACACTAGTATTA [XGTACX_site4536]	7.79 ± 0.64
CTTTTTAAATTAAAATGTACAGAAAAATATTATTAT [XGTACX_site8760]	7.72 ± 0.69
TATATTATTAATTAAGCACACATTATTTTTATAATA [CACACA_site3982]	8.54 ± 0.3
CAATTTTACTCATAAACACACATATATATGTTATTA [CACACA_site3152]	7.66 ± 0.53
TTATATTATTCGTGTGTGCACGATATTTCATAATTG [GTGCAC_site9767]	10.1 ± 0.2
AAATAATTATTTATCACACATATGTATTTATATATA [CACACA_site4589]	7.66 ± 0.43
TTTAACTTTTATATAACACACATATTGTAATTATGT [CACACA_site6486]	7.92 ± 0.33
TTTTTTAAATTGGTAGTGCAATATGATTGAACAAAA [GTGCAC_site9715]	10.9 ± 0.79
TTATGAAAAAAATACTGTACACAATATGACGAAAGT [XGTACX_site2283]	8.46 ± 0.42
AAATATATATAAAACTCACACATTATCTTATAACCA [CACACA_site5268]	7.83 ± 0.23
CTTAAAATATATTTAGTGCATATACTAATATATTAT	10.2 ± 0.45
TTTTGTTTTTGTAGAGTGCATAAAGAAGATATGTAT	11.1 ± 0.86
AAATGTGCATTATGTTGTACAGTCGAAATTTTTTTT [XGTACX_site3812]	11.1 ± 0.62
TATATATGTATAAGAGTGCATATGCATATATGTATA [GTGCAC_site9692]	9.85 ± 0.014
TTCATATATTATTATGCATGTTCATAAATTATCTAA [TGCATGCA_site896]	7.88 ± 0.58
AATATAATATAATGCACACATAAAAAAAAAAAAATC [CACACA_site1303]	11 ± 0.64
TTTGAAATATATTTAGTGCATATATATTGATTATAA [GTGCAC_site9604]	10.4 ± 0.34
AAAATATAAAATAATGCACACATAAACAAAAAATCA [CACACA_site8382]	10.8 ± 0.96

Sequence	gcPBM binding intensity (ln)
GAAGTAGATGGAAAAGTGCACTGTAATGGTTATATT	10.6 ± 0.035
AAACAAAGGGAACATGTGCACTTACAAAAAAAAAGA	9.78 ± 0.28
TTTTTTTTCATTTTATGTACACATAATTTAATATAT [XGTACX_site5768]	8.16 ± 0.45
AAAATTTAATATAATGCACACATAAAACAAAAACAA [CACACA_site8071]	10.9 ± 0.64
TATCCATTTCTTTATGTGCACATTAAATATATTTGT	10.2 ± 0.4
TATATATATATGTGCACACATAAAGATATTATTTTT [CACACA_site3733]	10.2 ± 0.042
AAACACACACACAAATGTACATATATATATATATTT [XGTACX_site5090]	7.92 ± 0.51
AGACATAAGATAATTACACACAATACATCCCTATAT [CACACA_site2227]	7.76 ± 0.57
AAATAAGAAAAAGCGCGTACACATAACATTTTTATA [XGTACX_site8807]	7.82 ± 0.54
TATGAAGTACACAATACACACTAATTATATATAAAT [CACACA_site5444]	7.88 ± 0.28
TTAAAATGAAGAAGTGCACACATATATATATTTATA [CACACA_site8063]	9.67 ± 0.18
TGAAAAATGTAATGCTCACACATATATATATATATA [CACACA_site5213]	9.41 ± 0.24
TCCCAATTTCTATCCTGTACAGACATAAATATATAC [XGTACX_site5937]	8.31 ± 0.49
TTTTCTATTTAATTGGTGCACTGATATATACACATA [GTGCAC_site9533]	11.3 ± 0.54
ATTTCTTTTTTATTGAGTACATATGACCATGTTCAA [XGTACX_site5365]	8.14 ± 0.38
TGTGCACATAATTAGTGTACATTTTTTATTTAGACA [XGTACX_site317]	10.3 ± 0.88
AATAATATTTATTTTTGTACATATGTGCATTATAAA [XGTACX_site3682]	11 ± 0.98
CTTTATAAAATAAGAGTGCGTTATATTGAATTGTAT [GTGCAC_site9390]	10.9 ± 0.6
ATATTATATCTAATCGTGCACAACTGTACATTTGTC	10.5 ± 0.12
